Experimental findings from PubChem BioAssay AID2156 (Johns Hopkins Ion Channel Center, 2009) are described below.

About 3,400 (1.1%) of roughly 310,000 compounds were called active. Only a selection was taken, and actives are over-represented in it overall. A number with no mark means an inactive call.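 The calls were made as follows: active = fluorescence ratio B-score at most minus 3 library SDs, with starting brightness B-score within 2 library SDs (cut at about -5.5 in these data); inactive = the rest, inconclusive results apart.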 Peptide text beside a SMILES is read from it. * marks the point of attachment. OPac = O=C(CO*)c1ccccc1; Bz = O=C(c1ccccc1)*

For this experiment, the target named is Potassium voltage-gated channel subfamily KQT member 2 (Rattus norvegicus) (UniProt O88943). The experiment can be described thus: rat KCNQ2 potassium channel inhibitors, primary screen, cell-based, CHO-K1, FluxOR thallium flux, B-score (AID 2156). The conditions noted are these: 20 min, at 10 µM; stronger effect = lower value.
Potassium voltage-gated channel subfamily KQT member 2 (Rattus norvegicus), sequence (O88943 whole entry, looked up): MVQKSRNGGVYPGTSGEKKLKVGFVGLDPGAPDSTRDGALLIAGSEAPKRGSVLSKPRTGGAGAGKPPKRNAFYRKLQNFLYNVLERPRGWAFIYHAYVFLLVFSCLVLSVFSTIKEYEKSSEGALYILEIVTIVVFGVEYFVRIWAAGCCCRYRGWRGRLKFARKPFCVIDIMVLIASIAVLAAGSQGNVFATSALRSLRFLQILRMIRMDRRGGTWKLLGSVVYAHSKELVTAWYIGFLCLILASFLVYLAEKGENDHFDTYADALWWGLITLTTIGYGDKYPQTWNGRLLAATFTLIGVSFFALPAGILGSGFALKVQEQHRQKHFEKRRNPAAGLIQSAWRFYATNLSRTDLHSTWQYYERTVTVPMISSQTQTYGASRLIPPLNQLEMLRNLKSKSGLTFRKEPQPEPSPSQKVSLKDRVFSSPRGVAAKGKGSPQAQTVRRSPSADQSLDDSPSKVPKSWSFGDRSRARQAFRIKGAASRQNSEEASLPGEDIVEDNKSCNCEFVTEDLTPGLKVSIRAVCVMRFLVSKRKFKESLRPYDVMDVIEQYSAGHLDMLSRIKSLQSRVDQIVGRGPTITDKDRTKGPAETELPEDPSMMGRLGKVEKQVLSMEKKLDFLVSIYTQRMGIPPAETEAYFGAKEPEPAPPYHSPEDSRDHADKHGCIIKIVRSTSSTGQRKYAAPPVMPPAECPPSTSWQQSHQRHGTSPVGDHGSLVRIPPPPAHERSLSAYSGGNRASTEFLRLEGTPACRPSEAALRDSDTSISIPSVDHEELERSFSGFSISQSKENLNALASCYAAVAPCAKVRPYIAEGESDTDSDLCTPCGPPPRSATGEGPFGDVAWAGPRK
On to `COc1cccc(CNc2nc3nc4c(c(=O)n3[nH]2)CCC4)c1`, for which the B-score result was “inactive”.

As to `Cc1cccc(N2CCN(C(c3ccc(N(C)C)cc3)c3nnnn3C(C)(C)C)CC2)c1C` (stereo not given), the B-score is -6.02 (active). The result for `Cc1csc2nc(O)c(C(=O)NCCN3CCOCC3)c(=O)n12` reads “inactive”; that for `CN(Cc1ccccc1F)C(=O)C(Cc1ccccc1)NC(=O)c1ccccc1` (stereo not given), -7.91 (active). The result for `O=C(CNC(=O)c1ccccc1)NCC(=O)OCC(=O)c1ccccc1` (Bz-Gly-Gly-OPac) reads “inactive”. The result for `Cc1ccc(NC(=O)CSCC(=O)Nc2sccc2C#N)cc1` reads -0.08. Turning to `Cc1nc2ccccc2c(C)c1C(=O)c1ccc(F)cc1`, the B-score was -1.04.

For `Cc1ccc(O)c(CNc2nc3ccccc3n2C)c1`, the B-score entry was “inactive”. Consider `Cc1cc(C)c(-c2csc(NC(=O)CCCc3nc4ccccc4c(=O)[nH]3)n2)c(C)c1`, for which the B-score entry was “inactive”. The result for `Cc1cc(CNC(=O)c2cccc([N+](=O)[O-])c2)c2ccccc2n1` reads “inactive”; that for `Cc1ccc(S(=O)(=O)N(C)c2ccc(OCC(=O)OCC(=O)N(CC#N)c3ccccc3)cc2)cc1`, “inactive”. The result for `Cc1sc2nc(SCC(N)=O)n(C)c(=O)c2c1C` reads -0.14; that for `Cc1cc(C(=O)NC2CCCc3c2cnn3-c2cccc(C)c2C)c(C)o1` (stereo not given), -2.79; that for `CCOc1cc(N2CCOCC2)c(OCC)cc1NC(=O)c1ccc(C)s1`, -6.48 (active). The result for `COC(=O)[C@H](Cc1ccccc1)NC(=O)[C@@H]1C[C@H]1[C@@H](NC(=O)OCc1ccccc1)c1ccccc1` reads “inactive”; that for `O=C(Cc1cccc2ccccc12)NCCC1=CCCCC1`, -0.18; that for `N#CCCN(C(=O)COC(=O)c1ccc(S(=O)(=O)N2CCCCCC2)cc1)c1ccccc1`, “inactive”.

For `O=C(c1ccccc1Oc1ccccc1)N1CCN(c2ccc(F)cc2)CC1`, the B-score is -3.32. The result for `Cc1ccc(-c2cnc(NC(=O)CCC(=O)N(C)Cc3ccccc3)n2C)cc1` reads -7.93 (active). The result for `CCOc1ccc(CN(Cc2ccco2)S(=O)(=O)c2ccc(-n3cnnn3)c(OC)c2)cc1` reads “inactive”; that for `CCCCn1c(N)c(N(Cc2ccccc2OC)C(=O)COc2cc(C)ccc2Cl)c(=O)[nH]c1=O`, -0.97; that for `Cc1cc(OCCCN2CCN(Cc3ccccc3)CC2)ccc1[N+](=O)[O-]`, “inactive”.

Turning to `O=C(COC(=O)Cc1c[nH]c2ccccc12)NCCc1ccccc1`, the B-score was -0.71. The result for `O=C(OCC(=O)N(CCc1ccccc1)Cc1ccccc1)c1ccccc1[N+](=O)[O-]` reads -6.77 (active); that for `Cc1ccc(NC(=O)C2CC(=O)N(c3ccc4c(c3)OCCO4)C2)cc1S(=O)(=O)N1CCCCCC1` (stereo not given), -1.45. With `CCOC(=O)CC1(NC(=O)c2cc(COc3cncc(Cl)c3)on2)CCCCC1`, the B-score is -1.68. `COc1ccc(C(=O)c2c3ccc([N+](=O)[O-])cc3[n+]([O-])n2CCCN)cc1`: the B-score was -0.22. As to `CC(C(=O)NCC1CCCCC1)N(C)Cc1cccc(Cl)c1` (stereo not given), the B-score was -6.94 (active). Take `CC1CCN(c2ccc(-c3ccc(NC(=O)c4ccco4)cc3)nn2)CC1`: the B-score entry was “inactive”. For `COc1cccc(NC(=O)CN(C)C(=O)CSCc2nc3scc(-c4cccs4)c3c(=O)[nH]2)c1`, the B-score entry is “inactive”. Take `CCOc1cc(C(C(=O)NCC2CCCO2)N(C(=O)Cn2nnc3ccccc32)c2cccc(OC)c2)ccc1O` (stereo not given): the B-score result was “inactive”. The result for `c1ccc(-c2cc(N3CCCCC3)c3ccccc3n2)cc1` reads -0.16. The result for `FC(F)(F)c1ccc2c3n(nc2c1)CCN=C3c1ccc(Cl)cc1` reads “inactive”; that for `O=C(c1cccc(C(=O)N2CCN(c3ccc(F)cc3)CC2)c1)N1CCN(c2ccc(F)cc2)CC1`, -6 (active).

For the compound `Cc1ccc(C(=O)c2c(NC(=O)c3ccncc3)sc3c2CCCC3)cc1`, the B-score was -3.32.

Turning to `Cn1ccsc1=NC(=O)c1cc(S(=O)(=O)N2CCOCC2)ccc1Cl`, the B-score is -2.45. The result for `Cc1sc(NC(=O)c2ccc3ncsc3c2)c(C(N)=O)c1C` reads “inactive”; that for `O=C(c1cccc([N+](=O)[O-])c1)N1CCN(Cc2ccccc2)CC1`, “inactive”; that for `CCCNC(=O)c1ccc(N2CCC3(CC2)CC(c2cccc(Br)c2)=NO3)c(NC(=O)c2ccco2)c1`, -0.15. `CN1CCN(C(=O)C2=C[C@H](c3ccc4c(c3)OCO4)C[C@H](OCc3ccc(CO)cc3)O2)CC1`: the B-score is -0.01. The result for `O=C(OCC(=O)N1CCCC1=O)c1cc(S(=O)(=O)N2CCOCC2)ccc1Cl` reads -0.84. The result for `CCC[C@@H]1C[C@@]1(CCC)[C@@H](NC(=O)c1ccccc1)c1ccc(C(=O)OC)cc1` reads -5.11; that for `COc1ccc(CNS(=O)(=O)c2cc3c4c(c2)CCN4C(=O)CC3)cc1`, -1.56; that for `O=[N+]([O-])c1cccc(Nc2c3ccccc3nc3ccccc23)c1`, -5.7 (active). The result for `CN(Cc1ccccc1)C(=O)CCc1ccccc1` reads -0.03; that for `COc1ccc(C(CNC(=O)c2ccc(NS(=O)(=O)c3ccc(F)c(C)c3)cc2)N(C)C)cc1` (stereo not given), “inactive”; that for `O=C(NC1CCCCC1)C1c2ccccc2C(=O)N1Cc1ccco1` (stereo not given), “inactive”.

As to `Cc1ccc2nc(COc3ccc(N(C)S(=O)(=O)c4ccccc4)cc3)cc(=O)n2c1`, the B-score entry is “inactive”. On to `Cc1ccc(C(=O)NC2CCCC(C)C2C)cc1S(=O)(=O)N1CCCCC1` (stereo not given), for which the B-score is -3.09. The result for `Cc1cc(Cl)c2oc(C(=O)N3CCC(O)(c4ccccc4)CC3)c(C)c2c1` reads -2.12. The result for `O=C(NCC(=O)N1CCCC(C(F)(F)F)C1)c1ccccc1F` (stereo not given) reads “inactive”; that for `Cc1cc2nc3n(c2cc1C)CC1CC(C(=O)NCCC(C)C)N(C)C31` (stereo not given), “inactive”; that for `CCOC(=O)c1c(NC(=O)Cn2nc(C(F)(F)F)cc2C)sc2c1CCC2`, -0.09. `COc1cccc(COc2ccc(N(C)S(=O)(=O)c3ccccc3)cc2)c1`: the B-score was -8.25 (active). The result for `O=C(CCNC(=O)c1ccc(Br)cc1)Nc1cccc(S(=O)(=O)N2CCCCC2)c1` reads -0.11; that for `Cc1ccc(Cl)cc1NC(=O)c1ccccn1`, -3.49.

Take `COc1ccc(CNC(=O)CNC(=O)c2sc3ccccc3c2Cl)cc1OC`: the B-score result was “inactive”.

On to `CSc1nc2ccccc2c(=O)n1Cc1ccc(F)cc1`, for which the B-score entry was “inactive”. The result for `CCC(=O)N1CCN(c2ccccc2NC(=O)COc2cccc(C)c2C)CC1` reads -4.29; that for `CCC1(c2ccccc2)NC(=O)N(CC(=O)c2ccc3c(c2)OCO3)C1=O` (stereo not given), “inactive”; that for `O=C(CN1CCN(C2CCCCC2)CC1)Nc1ccccc1N1CCCCC1`, “inactive”. The result for `O=C(CN1CCN(c2ccc(Cl)cc2)CC1)NCc1cccs1` reads -0.84. The result for `Cc1cccc(-[n+]2c(-c3cccc(Br)c3)[nH]c3nc4ccccc4nc32)c1` reads -6.92 (active). On to `CCN(C(=O)CSc1nnc(-c2ccc(OC(F)F)cc2)n1N)C1CCS(=O)(=O)C1` (stereo not given), for which the B-score is -0.14.

As for `Cc1ccc(S(=O)(=O)N(C)C)cc1NC(=O)C1Cc2ccccc2CN1C(=O)c1ccco1` (stereo not given), the B-score was -0.13. For `CCN(CC)S(=O)(=O)c1ccc(N2CCOCC2)c(NC(=O)C2COc3ccccc3O2)c1` (stereo not given), the B-score is -6.56 (active).

In the case of `C=CCn1c(SCc2c(C)noc2C)nc2sc3c(c2c1=O)CCC(C)C3` (stereo not given), the B-score is -3.13. In the case of `C#CCNC(=O)[C@H](Cc1ccc(C(=O)c2ccccc2)cc1)NC(=O)OC(C)(C)C`, the B-score result was “inactive”.

On to `Cc1cc(OCC(=O)Nc2c(C)n(C)n(-c3ccccc3)c2=O)ccc1[N+](=O)[O-]`, for which the B-score was -0.54. The result for `CCOc1ccc(S(=O)(=O)Nc2ccc(C(=O)NCCCN3CCCC3=O)cc2)cc1` reads “inactive”; that for `O=C(Nc1ccccc1Cl)/C(Cl)=C(\Cl)S(=O)c1ccccc1` (stereo not given), -9.85 (active). The result for `COc1ccc(C(CNC(=O)COc2ccc([N+](=O)[O-])cc2)N2CCCCC2)cc1` (stereo not given) reads -0.69; that for `CCOC(=O)N1CCN(C(=O)COc2ccc3oc4c(c3c2)CCCC4)CC1`, “inactive”. The result for `CCOC(=O)c1cnc2nc(SCc3ccccc3Cl)[nH]n2c1=O` reads -0.81; that for `CCN1CCN(c2c(Cl)cccc2NC(=O)c2ccc(Br)o2)CC1`, -6.14 (active). As to `CCOC(=O)C1=C(NC(=S)NC(=O)c2ccccc2)c2ccccc2CC1(C)C`, the B-score was -1.51. The result for `O=C(N/N=C/c1cc(Cl)cc([N+](=O)[O-])c1O)C(O)(c1ccccc1)c1ccccc1` reads -0.18. As for `O=C(c1cc(C(=O)N2CCN(c3ccc(F)cc3)CC2)cc([N+](=O)[O-])c1)N1CCN(c2ccc(F)cc2)CC1`, the B-score was -5.93 (active). The result for `Cc1cc(C)n2nc(C(=O)OC(C)C(=O)c3cc(C)c(C)cc3C)nc2n1` (stereo not given) reads “inactive”; that for `Cc1ccc(S(=O)(=O)NNC(=S)NC(C)(C)C)cc1`, -0.78. For `CCOC(=O)CSc1nc2c(c(=O)n(C)c(=O)n2C)n1Cc1ccccc1F`, the B-score result is “inactive”. The result for `Cc1ccc(NS(=O)(=O)c2ccc(C(=O)NCCCN3CCOCC3)cc2)cc1` reads -0.52; that for `O=C(CCN1CCc2ccccc2C(O)(c2ccccc2)C1)c1ccc2c(c1)OCCO2` (stereo not given), -6.97 (active).

`Cc1ccc(S(=O)(=O)N(C)C)cc1NC(=O)COC(=O)c1c(C)noc1C`: the B-score was -0.34. In the case of `O=C1c2cccc(OCC(=O)N3N=C(c4cccs4)CC3c3ccc(F)cc3)c2CCN1Cc1ccccc1` (stereo not given), the B-score is -5.75 (active). As for `CC1(C)Cc2ccccc2/C(=C/C(=O)c2ccccc2)N1`, the B-score was -5.67 (active). The result for `COC(=O)c1ccc(N2CCOCC2)c(NC(=O)c2ccc3c(c2)OCCO3)c1` reads “inactive”. The result for `O=C(Cc1c[nH]c2ccccc12)OCCOC(=O)Cc1c[nH]c2ccccc12` reads -7.66 (active); that for `COc1cc(C(=O)OCC(=O)N(CC(C)C)C2CCS(=O)(=O)C2)ccc1OCC(C)C` (stereo not given), “inactive”. As for `CCc1noc(C)c1C(=O)Nc1nc(-c2ccccc2)cs1`, the B-score was -0.22.

Regarding `COc1ccc(C2CC(c3cccs3)=NN2C(=O)COC(=O)c2cc3ccccc3cc2O)cc1OC` (stereo not given), the B-score entry is “inactive”. With `Cc1cc(C)c2[nH]c(=O)c(C(c3nnnn3Cc3ccc4c(c3)OCO4)N3CCCC3)cc2c1` (stereo not given), the B-score was -6.38 (active). The result for `O=C(Nc1cccc(F)c1)[C@@H]1CCCN1` reads -0.48; that for `O=C(Cc1ccccc1)N1N=C(c2ccncc2)CC1(O)C(F)(F)F` (stereo not given), “inactive”. The result for `COc1cccc(-c2cc3nc4c(c(N5CCC6(CC5)OCCO6)n3n2)CCCC4)c1` reads -5.95 (active).
